Laboratory results published in PubChem BioAssay AID686978 (National Center for Advancing Translational Sciences (NCATS), 2013).
Out of some 420,000 compounds screened, about 64,000 (15%) were called active. Another 27% or so got no clear call; they are omitted. The call rests on the fitted dose curve; in most records, active means well fitted inhibition curve with a large enough effect; inconclusive means small, poorly fitted or top-dose-only effect; inactive means flat fitted curve, though single readings scatter. A selection follows.

Assay: qHTS for Inhibitors of human tyrosyl-DNA phosphodiesterase 1 (TDP1): qHTS in cells in absence of CPT; further: nearly all actives have a fitted effect of over 55% in size
Conditions: DT40 Tdp1-/- hTDP1 cells, no CPT, ATP luminescence, 48 h; activity change, negative = growth inhibition: at 46.2 µM (top of the series)
Procedure, shortened: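 Stably hTDP1-transfected Tdp1-null chicken DT40 cells were treated with library compounds minus camptothecin and grown for at least 48 hr at 37 °C, after which cellular ATP was quantified by luminescence.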
On the % scale 0 is the no-effect control and ±100 the full control effect; potency means the concentration at half of the fitted maximal effect.

Row | SMILES | activity change, negative = growth inhibition | Potency
1 | N/C(Cc1ccc([N+](=O)[O-])cc1)=N\OC(=O)C1CCCCC1 | -0.701% (inactive) | –
2 | Cc1ccccc1OS(=O)(=O)c1cccc([N+](=O)[O-])c1 | -27.5% (inactive) | –
3 | CC(=O)NCC(O)c1ccc([N+](=O)[O-])cc1 (stereo not given) | 0.615% (inactive) | –
4 | Cc1nnc(N/N=C/c2ccccn2)[nH]c1=O | – | 2.91 µM (active)
5 | CN(C(=O)COC(=O)c1cc(-c2ccco2)nc2ccccc12)C1CCS(=O)(=O)C1 (stereo not given) | 11% (inactive) | –
6 | Cc1ccc(C(=O)/C=C/c2c(C)nn(-c3ccccc3)c2Cl)cc1 | – | 20.6 µM (active)
7 | CCCCOc1ccc(CON(C(C)=O)C(C)=O)cc1Cl | 20.8% (inactive) | –
8 | O=C(OCC(O)C(O)COC(=O)c1ccccc1)c1ccccc1 (stereo not given) | -8.97% (inactive) | –
9 | Cc1cccc(N2CCN(C(=O)c3ccc4c(c3)CCN4S(=O)(=O)c3ccccc3)CC2)c1C | – | 6.51 µM (active)
10 | CCOc1ccc(Br)cc1S(=O)(=O)Nc1cccc(S(=O)(=O)N(CC)CC)c1 | 2.37% (inactive) | –
11 | COc1ccc(-c2c3c(=O)n(C)c(=O)n(C)c3cn2NC(C)=O)cc1 | 1.83% (inactive) | –
12 | COC(=O)c1cccc(NC(=O)CSc2nc(C)cc(=O)[nH]2)c1 | 1.31% (inactive) | –
13 | Cc1ccc2c(c1)c1ncn(Cc3ccc(F)cc3)c(=O)c1n2C | -28.1% (inactive) | –
14 | Cn1c(C(=O)NCCN2CCc3ccccc3C2)cc2c(=O)[nH]c3ccccc3c21 | – | 16.4 µM (active)
15 | O=C(c1cnc(Cl)c(Cl)c1)N1CCN(S(=O)(=O)c2ccc(F)cc2)CC1 | -27.7% (inactive) | –
16 | O=C(NCCCn1ccnc1)c1cc2c(s1)CCCC2 | 13% (inactive) | –
17 | Cc1ccc2[nH]c(=O)c(CN(CC3COCCO3)C(=O)Nc3ccccc3C)cc2c1 (stereo not given) | -28.1% (inactive) | –
18 | COc1ccc(C(=O)N2CCC(C(=O)Nc3ccc(C)cc3)CC2)cc1 | – | 10.3 µM (active)
19 | COc1cccc(CN(C)CC2CCCN(CCc3ccc(Cl)cc3)C2)c1OC (stereo not given) | – | 20.6 µM (active)
20 | COc1ccc(CCNC(=O)COC(=O)C2CCCCC2)cc1 | 0.441% (inactive) | –
21 | CCOc1cc(NC(=O)c2ccco2)c(OCC)cc1NC(=O)COc1ccccc1 | – | 4.61 µM (active)
22 | Cc1cccc(CN2CCN(Cc3cnn(-c4ccccc4F)c3)CC2CCO)n1 (stereo not given) | -16% (inactive) | –
23 | Nc1nnnn1CC(=O)N/N=C/c1ccc(-c2cccc(Cl)c2)o1 | -20.2% (inactive) | –
24 | O=C(COc1ccc(S(=O)(=O)Nc2cccc(C(F)(F)F)c2)cc1)N1CCOCC1 | -13.8% (inactive) | –
25 | O=C(Nc1nnc(COc2ccccc2)s1)Nc1ccccc1F | -18.9% (inactive) | –
26 | O=C(CCCOc1ccc(Cl)cc1Cl)NNC(=O)C1CCC1 | -1.44% (inactive) | –
27 | CCc1ccccc1NC1c2ccccc2C(=O)N1c1cccnc1 (stereo not given) | -10.4% (inactive) | –

Row | SMILES | activity change, negative = growth inhibition | Potency
28 | O=C(CSc1nc(-c2ccco2)cc(C(F)(F)F)n1)NCc1cccs1 | -24.4% (inactive) | –
29 | Cc1cc2ccccn2c1C(=O)c1cccc(S(=O)(=O)N2CCOCC2)c1 | – | 16.4 µM (active)
30 | N#CCSc1ccccc1NC(=O)CN1C(=O)NC(CCc2ccccc2)C1=O (stereo not given) | -11.9% (inactive) | –
31 | CNC(=S)N/N=C/c1ccc(OCc2ccccc2)c(Br)c1 | – | 10.3 µM (active)
32 | COc1ccc(C2COC(=O)C2=N)c(NC(=O)c2ccccc2)c1 (stereo not given) | -28.1% (inactive) | –
33 | Cc1cc(S(=O)(=O)NCC(C)C)ccc1OCC(=O)NC1CC1 | 4.66% (inactive) | –
34 | O=C(Nc1cccc(S(=O)(=O)Nc2ccc(Cl)cc2)c1)c1ccc2c(c1)OCCO2 | – | 10.3 µM (active)
35 | Cc1ccc(S(=O)(=O)N(CC(O)CN2CCCCC2)c2cccc([N+](=O)[O-])c2)cc1 (stereo not given) | -4.84% (inactive) | –
36 | Cc1cccc(N2C(=O)c3cccnc3C2=O)c1 | -2.8% (inactive) | –
37 | Cc1c(C(=O)Nc2cccc(S(=O)(=O)N3CCOCC3)c2)oc2ccccc12 | – | 20.6 µM (active)
38 | CCCN(CCC)S(=O)(=O)c1ccc(C(=O)N2CC3CCC(CC3)C2)cc1 | – | 23.1 µM (active)
39 | CSCCC(NS(=O)(=O)c1ccc(C)cc1)C(=O)NCCc1c[nH]c2ccccc12 (stereo not given) | -29.1% (inactive) | –
40 | Cc1ccc(C(=O)O)cc1-c1ccc(/C=C2\SC(=O)N(CC(=O)Nc3ccc4c(c3)OCO4)C2=O)o1 | -0.216% (inactive) | –
41 | CCN1CCN(CCNC(=O)c2ccc3c(c2)NC(=O)/C(=C\c2cccc(Cl)c2)S3)CC1 | – | 16.4 µM (active)
42 | Cc1ccc2c(C(=O)CN3CCCC3)c(C)[nH]c2c1 | -27.5% (inactive) | –
43 | O=C(N[C@H]1CC[C@H](CC(=O)N2CCCCC2)O[C@@H]1CO)c1cccc(F)c1 | 2.47% (inactive) | –
44 | CC(=O)Nc1ccc(S(=O)(=O)N2CCN(S(=O)(=O)c3cccs3)CC2)cc1 | -1.48% (inactive) | –
45 | Cc1cc(C)c(C2C3=C(Nc4c2c(C)nn4-c2ccccn2)c2ccccc2C3=O)c(C)c1 (stereo not given) | – | 8.2 µM (active)
46 | CC1CCCN(C(=O)Cn2c(=O)oc3cc(S(=O)(=O)N4CCCCC4C)ccc32)C1 (stereo not given) | -1.35% (inactive) | –
47 | C[C@H](CO)N1C[C@H](C)[C@@H](CN(C)S(=O)(=O)c2ccc(F)cc2)Oc2c(NC(=O)Nc3ccccc3)cccc2C1=O | -19.6% (inactive) | –
48 | Cc1ccc(NC(=O)CS(=O)CC(=O)N(c2ccccc2)C(C)C(=O)NC2CCCC2)cc1 (stereo not given) | -18.9% (inactive) | –
49 | N#CC1(Nc2ccc(-c3ccc(Cl)cc3)cc2)CCCC1 | -29.4% (inactive) | –
50 | CN1CCCc2cc(C#N)c(=O)[nH]c21 | -0.386% (inactive) | –
51 | O=Cc1c(Cl)cccc1Cl | -0.244% (inactive) | –
52 | CC(C)N(C(=O)CSc1nnc(NC2CC2)s1)c1ccccc1 | 11.9% (inactive) | –
53 | CC(=O)c1c(N)n(C)c(=O)n(C)c1=O | 0.345% (inactive) | –
54 | Oc1ccc(N2CCN(C(=S)NCc3ccccc3)CC2)cc1 | – | 13 µM (active)

Row | SMILES | activity change, negative = growth inhibition | Potency
55 | O=C(Nc1ccccc1N1CCCCC1)c1cccc(F)c1 | -14.5% (inactive) | –
56 | C[N+](C)(C)CCOP(=O)([O-])OC[C@H](O)CO | -9.67% (inactive) | –
57 | COc1ccc(C(=O)COC(=O)Cn2cnc3c2c(=O)n(C)c(=O)n3C)c(OC)c1 | 5.14% (inactive) | –
58 | CCOC(=O)c1cn(CC(=O)Nc2ccc(C(C)C)cc2)nn1 | -21.1% (inactive) | –
59 | CN1C2CCC1CC(NC(=O)c1ccc([N+](=O)[O-])cc1)C2 (stereo not given) | -21.8% (inactive) | –
60 | Cc1ccc(O)c(NC(=O)CCS(=O)(=O)c2nc(-c3ccc4c(c3)OCO4)cc(C(F)(F)F)n2)c1 | – | 11.6 µM (active)
61 | CCCOc1cc(C)c(S(=O)(=O)n2nnc3ccccc32)cc1C | -14.5% (inactive) | –
62 | Cc1ccc(Cl)cc1N1CCN(S(=O)(=O)c2cc3[nH]c(=O)c(=O)[nH]c3cc2C)CC1 | -0.246% (inactive) | –
63 | CC(C)(C)n1nnnc1C(c1ccc2ncccc2c1)N1CCSCC1 (stereo not given) | -4.42% (inactive) | –
64 | CC(=O)C[C@H](O)CC(=O)[C@@H]1OC(=O)[C@@H](C)C/C=C\Cc2ccccc21 | -11.3% (inactive) | –
65 | CCOc1ccc(C(=O)NC2CCN(C(=O)Nc3ccccc3OC)CC2)cc1 | -20.6% (inactive) | –
66 | COCC(=O)Nc1nnc(COc2ccccc2)s1 | -3.11% (inactive) | –
67 | COCCCNC(=O)CSc1nc2ccc(N3CCOCC3)cc2c(=O)n1CCc1ccccc1 | -18.2% (inactive) | –
68 | O=C(CSc1c2c(nc3ccc(Cl)cc13)CCCC2)NCc1ccco1 | – | 18.4 µM (active)
69 | CCCOC(=O)Nc1sc2c(c1C(=O)OCC)CCC2 | -8.8% (inactive) | –
70 | CCc1nc(SCC(=O)Nc2ccccc2OC)n[nH]1 | -4.31% (inactive) | –
71 | Cc1ccc(OCC(=O)OCc2cc(=O)n3nc(C4CC4)sc3n2)cc1 | -8.76% (inactive) | –
72 | COc1cccc(CNC(=O)C2CCN(S(=O)(=O)c3ccc4c(ccn4C)c3)CC2)c1 | 1.01% (inactive) | –
73 | CCN(CC(=O)NC(C)C)C(=O)c1cc(S(=O)(=O)N2CCCCC2)ccc1N1CCCCC1 | -13.3% (inactive) | –
74 | CCCN(CCC)CCNC(=O)c1ccc2c(c1)NC(=O)C(CS(=O)(=O)Cc1cccc(Br)c1)N2 (stereo not given) | -13.6% (inactive) | –
75 | Cn1c(SCC(=O)c2cccs2)nnc1-c1ccco1 | 0.382% (inactive) | –
76 | Cc1cccc(NS(=O)(=O)c2ccc([N+](=O)[O-])cc2)n1 | -3.46% (inactive) | –
77 | Cc1ccc(CNC(=O)C(=O)c2cn(CC(=O)N3CCOCC3)c3ccccc23)cc1 | 13.1% (inactive) | –
78 | COc1ccc(F)cc1S(=O)(=O)N1CCCCC1 | -12.5% (inactive) | –
79 | O=C(NCCc1ccc(C(F)(F)F)cc1)c1ccc2c(c1)OCO2 | 7.51% (inactive) | –
80 | Cc1cc(/C=C2/SC(=O)N(CC(=O)N3CCCC3)C2=O)ccc1N1CCOCC1 | – | 23.1 µM (active)
81 | CCc1ccc(N(C(=O)c2csnn2)C(C(=O)NC2CCCCC2)c2ccncc2)cc1 (stereo not given) | -12.5% (inactive) | –

Row | SMILES | activity change, negative = growth inhibition | Potency
82 | O=S(=O)(c1ccc(Cl)s1)N1CCC2(CC1)OCCO2 | -12.2% (inactive) | –
83 | COc1ccc(/C=C/c2ccnc3ccccc23)cc1OC | – | 12.6 µM (active)
84 | COc1ccccc1NC(=O)COC(=O)COc1ccccc1F | -3.57% (inactive) | –
85 | CSc1ccccc1NC(=O)COC(=O)CCCOc1ccc(C)cc1 | -4.28% (inactive) | –
86 | CC(=O)Nc1cccc(C(=O)OCC(=O)Nc2nnc(-c3ccccc3)o2)c1 | 1.04% (inactive) | –
87 | COC(=O)CCCCC1=CCC2C(=O)C=C(O)C2C1 (stereo not given) | 4.57% (inactive) | –
88 | Cc1nnc(N(Cc2ccco2)C(=O)c2ccno2)s1 | -13.2% (inactive) | –
89 | CC(C)(O)C#Cc1ccc(CNC[C@H]2O[C@@H](n3cnc4c(=O)[nH]c(N)nc43)[C@H](O)[C@@H]2O)s1 | 2.14% (inactive) | –
90 | Cc1ccc(C)c(S(=O)(=O)N2CCN(CC(=O)Nc3ccc([N+](=O)[O-])cc3)CC2)c1 | – | 16.4 µM (active)
91 | CCc1ccc(NC(=O)Cn2nnc(C(=O)NCc3ccc(OC)cc3)c2N)cc1 | 2.68% (inactive) | –
92 | CC(C)CC(CC(C)C)=NNC(=O)c1ccc(CSc2nncn2C)cc1 | 3% (inactive) | –
93 | C=CCN1C(=O)C2(OCCCO2)c2cccc(Cl)c21 | 10.2% (inactive) | –
94 | COc1ccc(NC(=O)C2CCCN(S(=O)(=O)c3cccc4cccnc34)C2)cc1 (stereo not given) | -42.5% (inactive) | –
95 | COc1cc(/C=C(\C#N)C(=O)Nc2ccc3ccccc3c2)c([N+](=O)[O-])cc1OC | -10.2% (inactive) | –
96 | O=S(=O)(O)c1nc2ccccc2n1Cc1ccc(Cl)cc1Cl | -26.9% (inactive) | –
97 | COC(=O)[C@@H]1C[C@@]2(O)[C@H](O)[C@H](O)[C@H](O)C[C@H]2N1Cc1ccc(C)s1 | 2.33% (inactive) | –
98 | O=C(OC1CC2CC1[C@H]1CCCCN1C2=O)N1CCOCC1 (stereo not given in full) | -7.39% (inactive) | –
99 | COc1ccc(Nc2cc(C(=O)NCCCN(C)c3ccccc3)c3ccccc3n2)c(OC)c1 | – | 11.6 µM (active)
100 | O=c1cc(CO)oc(C(Nc2cccc(C(F)(F)F)c2)c2ccccn2)c1O (stereo not given) | -7.37% (inactive) | –
101 | Cc1c(S(=O)(=O)N2CC(C)CC(C)C2)c(=O)n(C)c(=O)n1C (stereo not given) | 6.33% (inactive) | –
102 | O=C(O)CCC(=O)Nc1nc2ccc([N+](=O)[O-])cc2s1 | 4.77% (inactive) | –
103 | O=C(c1csnn1)N1CCC[C@@]2(CCN(Cc3nccs3)C2)C1 | 4.1% (inactive) | –
104 | O=C(c1[nH]ncc1-c1ccc(Cl)cc1)C1CO1 (stereo not given) | – | 4.61 µM (active)
105 | COc1ccc(S(=O)(=O)NCCCc2ccccc2)cc1 | -27.7% (inactive) | –
